{
  "source": "the supplement of paper PMC10338343",
  "note": "± gives the standard deviation.",
  "data": [
    {"system": "MILI (PIWIL2) piRISC loaded with piRNA #1 (26 nt)", "test": "pre-steady-state target cleavage rate (min^-1); guide: piRNA #1 5'p-UGAGGUAGUAGGUUGUAUAGUAUCCA; MIWI and MILI are mouse PIWI proteins and EfPiwi is from a freshwater sponge; tags in brackets are library labels; higher = faster piRNA-guided slicing of the target", "details": "auxiliary factor: 500 nM mouse GTSF1", "protocol": "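Cleave-'n-Seq: a library of target RNAs (target site embedded in constant flanks, ACAGCATTCCGCGTTAGTGATATCCG... 5' flank; DNA-blocked outside the site) at 0.1 nM was incubated with 1 nM active mouse MILI or MIWI piRISC (synthetic 5'-monophosphorylated piRNA guide) with or without 500 nM mouse GTSF1 at 33 °C for 1 min to 16 h. Uncleaved targets were sequenced and normalised to non-target controls, and the pooled three trials were fitted to a burst-and-steady-state model to give the pre-steady-state cleavage rate (min^-1; k3 is constrained to at most 1e-4). Sequence is the target site only; target names encode pairing extent (gX:gY) and contiguous / 1-mismatch / 2-mismatch / bulge geometry. Fits with R² ≤ 0 are excluded.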", "values": [
      {"sequence": "GGAGACCAUACUAUACAUCCUACUAGCUCA", "pre-steady-state target cleavage rate": "0.152 ± 0.024"},
      {"sequence": "GGAGACGAUACUAUACGACCUACUACCUCA", "pre-steady-state target cleavage rate": "0.0963 ± 0.012"},
      {"sequence": "GGAGUGGUUACUAUACAACCUACUACCUGA", "pre-steady-state target cleavage rate": "0.0722 ± 0.01"},
      {"sequence": "GGAGAGGAUACUUUACAACCUACUACCACA", "pre-steady-state target cleavage rate": "0.152 ± 0.015"},
      {"sequence": "GGAGACCAUACUAUACAACCUACAACCUCA", "pre-steady-state target cleavage rate": "0.189 ± 0.024"},
      {"sequence": "GGAGACCAUACUAUACUUGCUACUACCUCA", "pre-steady-state target cleavage rate": "0.0454 ± 0.0044"},
      {"sequence": "GGAGACCUUUCUAUACUACCUACUACCUCA", "pre-steady-state target cleavage rate": "0.0739 ± 0.011"},
      {"sequence": "GGAGACCUUGCUAUACAACCUACUACCUCA", "pre-steady-state target cleavage rate": "0.114 ± 0.022"},
      {"sequence": "GGAGACCUAUGAAUACAAGGUACUACCUCA", "pre-steady-state target cleavage rate": "0.00378 ± 0.003"},
      {"sequence": "GGAGACCUAUGAUAACAACCUACACCUCA", "pre-steady-state target cleavage rate": "< 0.0001"},
      {"sequence": "GGAGACCUAUGUUUACAACCUACAACCUCA", "pre-steady-state target cleavage rate": "0.0131 ± 0.0031"},
      {"sequence": "GGAGACCUUACUAUACAACGUACUACCUGA", "pre-steady-state target cleavage rate": "0.0102 ± 0.0027"},
      {"sequence": "GGAGUGGAUUCUAUACAACCUUCUACCUCA", "pre-steady-state target cleavage rate": "0.00777 ± 0.0028"},
      {"sequence": "GGAGACCUAAUAUACAACCUACUACCUCA", "pre-steady-state target cleavage rate": "0.0727 ± 0.014"},
      {"sequence": "GGAGACCUAUGAUAUGUACCUACUACCCCA", "pre-steady-state target cleavage rate": "< 0.0001"},
      {"sequence": "GGAGACGAUACUAUAGAACCUACUACCUCA", "pre-steady-state target cleavage rate": "0.184 ± 0.015"},
      {"sequence": "GGAGACGAUACUAAAGAACCUACUACCUCA", "pre-steady-state target cleavage rate": "0.166 ± 0.011"},
      {"sequence": "GGAGACCUAUGUCAUACAACCUACUACCUCA", "pre-steady-state target cleavage rate": "0.0265 ± 0.008"},
      {"sequence": "GGAGACCUAUGAUAUGAACCUGCUACCUCA", "pre-steady-state target cleavage rate": "< 0.0001"},
      {"sequence": "GGAGUCGAUACUAUACAACCUAGUACCUCA", "pre-steady-state target cleavage rate": "0.0166 ± 0.0031"},
      {"sequence": "GGAGACCAUACUAUACAACCAACUACCUCA", "pre-steady-state target cleavage rate": "0.00362 ± 0.0025"},
      {"sequence": "GGAGACCUUACUAUUCAUCCUACUACCUCA", "pre-steady-state target cleavage rate": "0.231 ± 0.018"},
      {"sequence": "GGAGACCUAUGAAUACAACCUACUACUCUCA", "pre-steady-state target cleavage rate": "0.00959 ± 0.002"},
      {"sequence": "GGAGACCUUACUAUACAACCUACUACCUCA [g2:g22:cont:t1A]", "pre-steady-state target cleavage rate": "0.165 ± 0.018"},
      {"sequence": "GGAGACGAUACUAUAGAACCUACUACGUCA", "pre-steady-state target cleavage rate": "0.0644 ± 0.013"},
      {"sequence": "GGAGACGAUACUAUUCAACGUACUACCUCA", "pre-steady-state target cleavage rate": "0.0257 ± 0.0034"},
      {"sequence": "GGAGACGAUACUAUACAAGCUACUACCUCA", "pre-steady-state target cleavage rate": "0.269 ± 0.016"},
      {"sequence": "GGAGACCUAUCGUAUACAACCUACUACCUCA", "pre-steady-state target cleavage rate": "0.057 ± 0.011"},
      {"sequence": "GGAGACCAUACUAUACAACCUAAUACCUCA", "pre-steady-state target cleavage rate": "0.117 ± 0.018"},
      {"sequence": "GGAGACCUAUGAAUACAACCGUACUACCUCA", "pre-steady-state target cleavage rate": "0.00389 ± 0.003"},
      {"sequence": "GGAGAGGAUACUAUACAACCUUCAACCUCA", "pre-steady-state target cleavage rate": "0.00483 ± 0.0021"},
      {"sequence": "GGAGAGGAUACUAUUGAACCUACUACCUCA", "pre-steady-state target cleavage rate": "0.124 ± 0.011"},
      {"sequence": "GGAGACCUAACUAUACAACCUACUUCCACA", "pre-steady-state target cleavage rate": "0.0458 ± 0.022"},
      {"sequence": "GGAGAGGAUACUAUGACAACCUACUACCUCA", "pre-steady-state target cleavage rate": "0.143 ± 0.013"},
      {"sequence": "GGAGACCUAUGUUAACAACCUACUACCUCA", "pre-steady-state target cleavage rate": "0.0234 ± 0.0048"},
      {"sequence": "GGAGACCUUACUAUACAACCUGCUACCUCA", "pre-steady-state target cleavage rate": "0.0466 ± 0.0081"},
      {"sequence": "GGAGUGGAUACUAUUACAACCUACUACCUCA", "pre-steady-state target cleavage rate": "0.155 ± 0.0095"},
      {"sequence": "GGAGACCAAACUAUACUACCUACUACCUCA", "pre-steady-state target cleavage rate": "0.119 ± 0.022"},
      {"sequence": "GGAGUGGAUUGAAUACAACCUACUACCUCA", "pre-steady-state target cleavage rate": "0.0713 ± 0.0073"},
      {"sequence": "GGAGACGAUACUAUACAACCUACACCUCA", "pre-steady-state target cleavage rate": "0.00588 ± 0.0025"}
    ]}
  ]
}
